The source of these data is PubChem BioAssay (NCATS).

In assay [1] the target is Voltage-gated inwardly rectifying potassium channel KCNH2 (Homo sapiens) (UniProt Q12809). Kind of assay: qHTS Assay for Small Molecule Inhibitors of the Human hERG Channel Activity (AID 588834).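 Note: lower thallium flux fluorescence means stronger hERG block; nearly all actives have a fitted effect of over 50% in size.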 Note: potency is the fitted concentration of half-maximal effect. The method in brief: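 hERG block measured as reduced thallium-dye (FluxOR) fluorescence after stimulation buffer addition, read over 2 min. Cells were hERG-BacMam-transduced U2OS exposed to compound ~10 min […]; concentration-response fitted with Hill equation for AC50.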
On the technique in general: qHTS replaces the single test concentration by a dilution series.

The target of assay [2] is Luciferin 4-monooxygenase (Photinus pyralis) (UniProt P08659). Kind of assay: Biochemical firefly luciferase enzyme assay for NPC (AID 624030).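 Note: purified P. pyralis luciferase at 10 nM with luciferin and ATP substrate; series mostly up to about 59 µM; 0% = DMSO and -100% = full luciferase inhibition by PTC124 control; nearly all actives have a fitted effect of over 70% in size.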 In short, it runs like this: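 Counter-screen for direct inhibition of the luciferase enzyme by approved-drug library compounds, run at 10 nM enzyme in 50 mM Tris acetate (final). Luminescence was read within 5 min of enzyme-buffer addition and normalized to PTC124 versus DMSO (0%).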

A short description of assay [3]: S16 Schwann cell viability assay (CellTiter-Glo assay) (AID 624031). Note: nearly all actives have a fitted effect of over 70% in size. Note: potency is the fitted concentration of half-maximal effect. In short, it runs like this:
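Following overnight culture in 10% FBS DMEM, parental S16 rat Schwann cells are dosed for 24 h at 37 °C. Viability is read as CellTiter-Glo luminescence and expressed as % activity relative to DMSO (0%) and no-cell wells.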
For orientation: In ATP-based viability assays light output follows the ATP content of the culture.

The nature of assay [4]: S16 Schwann cell PMP22 intronic element firefly luciferase assay (AID 624032). Note: nearly all actives have a fitted effect of over 30% in size. Note: potency is the fitted concentration of half-maximal effect. In short, it runs like this:
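Rat S16 Schwann cells stably carrying a PMP22 intronic element-driven Fluc reporter were seeded overnight, then exposed to compounds for 24 h at 37 °C. Luminescence was normalized to PTC124 (positive control) and DMSO (0% activity).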

Assay [5] has as its target Glutaminase kidney isoform, mitochondrial (Homo sapiens) (UniProt O94925). Kind of assay: qHTS for Inhibitors of Glutaminase (GLS): LOPAC Validation (AID 624146).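 Note: glutamate product detected by oxidase and peroxidase coupled Amplex red fluorescence gain; series mostly up to about 46 µM; % is set by controls: 0 for no effect and ±100 for the full control effect; nearly all actives have a fitted effect of over 60% in size.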 In short, it runs like this:
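hKGA in 45 mM KH2PO4 pH 8.2, 0.02% Tween-20 with pin-transferred compounds; 1 mM L-glutamine (stock) plus glutamate oxidase/HRP/Amplex Red coupling added. Fluorescence read initially and after 30 min at RT.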

Assay [6] in a line: qHTS of Trypanosoma Brucei Inhibitors: LOPAC Validation (AID 624147). Note: 0% is about no effect. The method in brief: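 Glycolytic pyruvate kinase of T. brucei was incubated with substrate, test compound and 130 uM ADP for 45 minutes at room temperature. Luminescent Kinase-Glo Plus signal was measured after 10 minutes.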
The target of assay [7] is Glucocorticoid receptor (Homo sapiens) (UniProt P04150). Kind of assay: qHTS assay for small molecule agonists of glucocorticoid receptor signaling (AID 588532; active = well fitted curve in the direction sought with a large enough effect in the signal ratio, with a control signal flat; the % refers to the signal ratio;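 note: 100% = dexamethasone at 0.1 µM and 0% = DMSO only wells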). As to conditions: HeLa MMTV-bla, beta-lactamase ratio, agonist, 18 h; activation: stronger effect = higher value, percent of dexamethasone control, DMSO zero. In short, it runs like this: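 MMTV-bla HeLa, beta-lactamase reporter; medium with 1% charcoal/dextran-stripped FBS; cpds up to 92 uM, 18 h, 37 C; CCF4 readout 460/530 nm; Hill fit → EC50, efficacy vs 0.1 uM dexamethasone = 100%.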

Assay [8] shares this target. Kind of assay: qHTS assay for small molecule antagonists of glucocorticoid receptor signaling (AID 588533; active = well fitted inhibition curve with a large enough effect in the signal ratio, with a control signal flat, not every such curve was filed as active; the % refers to the signal ratio;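 note: cells stimulated with 2 nM dexamethasone as agonist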; note: potency is the fitted concentration of half-maximal effect). In short, it runs like this: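 Antagonist-mode qHTS: compound titrations added to GRE-bla HeLa cells, then dexamethasone 2 nM final; 18 h, 37 C. CCF4 FRET fluorescence normalized to dexamethasone and DMSO; IC50 from Hill fit.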
The target of assay [9] is Vitamin D3 receptor (Homo sapiens) (UniProt P11473). Kind of assay: qHTS assay for small molecule agonists of vitamin D receptor signaling (AID 588543; calls by dose curve;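 note: 0% = DMSO basal and 100% = reference agonist control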). In short, it runs like this:
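Agonist-mode beta-lactamase reporter: HEK293T VDR-UAS-bla cells in charcoal-stripped 2% FBS, compound series 16 h 37 C, CCF4 2 h RT. EC50 from Hill fit, scaled against DMSO and 50 nM calcitriol control.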

A short description of assay [10]: qHTS assay for small molecule agonists of retinoid X receptor alpha signaling (AID 588544; calls by dose curve;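 for activation: 0% = DMSO basal wells and 100% = reference agonist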). As to conditions: HEK293T RXRa-UAS-bla, beta-lactamase reporter, 18 h; 530 nm emission.
Assay [11] deals with Retinoic acid receptor RXR-alpha (Homo sapiens) (UniProt P19793). Described as above.
In assay [12] the target is Thyroid hormone receptor beta (Homo sapiens) (UniProt P10828). Kind of assay: qHTS assay for small molecule agonists of thyroid hormone receptor beta signaling (AID 588545; calls by dose curve). In short, it runs like this: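 Agonist-mode beta-lactamase reporter assay, HEK 293 cells, 2% charcoal/dextran FBS; cells plated 4 hrs, compound 18 hrs at 37 C, CCF4 2 hrs RT. Normalized to 10 nM T3 (100%) and DMSO (0%); Hill fit gives EC50, efficacy.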

Assay [13] in a line: qHTS assay for small molecule antagonists of retinoid X receptor alpha signaling (AID 588546; active = well fitted inhibition curve with a large enough effect in the signal ratio, with a control signal flat, not every such curve was filed as active; the % refers to the signal ratio;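 note: cells stimulated with 9-cis-retinoic acid as agonist; % is set by controls: 0 for no effect and ±100 for the full control effect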). As to conditions: HEK293T RXRa-UAS-bla, beta-lactamase ratio, antagonist mode; measured here: W530 green channel, cytotoxicity proxy. The method in brief: (§1)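 Beta-lactamase reporter inhibition, read as CCF4 fluorescence ratio (ex 405, em 460/530 nm) after 2 h at RT. HEK293T UAS-bla cells, 2500/well, were stimulated with 9-cis-RA at 500 or 100 nM final alongside test compound for 18 h at 37 C.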

Assay [14] addresses Retinoic acid receptor RXR-alpha (Homo sapiens) (UniProt P19793). Described as above. As to conditions: HEK293T RXRa-UAS-bla, beta-lactamase ratio, antagonist mode. In short, it runs like this: as §1
Assay [15] is described as follows: S16 Schwann cell PMP22 intronic element beta-lactamase assay (AID 624044; calls by dose curve;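 note: 0% = DMSO and -100% = potassium clavulanate positive control; nearly all actives have a fitted effect of over 15% in size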). The method in brief: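 Beta-lactamase reporter under a PMP22 intronic regulatory element in stable S16 rat Schwann cells; 24 h compound exposure. 460 nm blue signal normalized between DMSO (0%) and potassium clavulanate, with 535 nm FRET tracking viability; curves classed by r2 and response.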

The nature of assay [16]: qHTS assay for small molecule antagonists of peroxisome proliferator-activated receptor delta signaling (AID 588535; active = well fitted inhibition curve with a large enough effect in the signal ratio, with a control signal flat, not every such curve was filed as active; the % refers to the signal ratio;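 for max response: cells co-treated with a PPAR-delta agonist as stimulator during compound exposure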). As to conditions: HEK293T PPARd-UAS-bla, beta-lactamase FRET ratio, 18 h; 460 nm channel. In short, it runs like this: (§2)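 Inhibition of PPAR-delta response element-driven beta-lactamase expression is measured in HEK293T cells exposed to a compound titration series for 18 hrs at 37 C. Half-maximal inhibition comes from Hill equation fitting.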

The target in assay [17] is Peroxisome proliferator-activated receptor delta (Homo sapiens) (UniProt Q03181). Described as above. In short, it runs like this: as §2
Assay [18] concerns the target Peroxisome proliferator-activated receptor gamma (Homo sapiens) (UniProt P37231). Kind of assay: qHTS assay for small molecule antagonists of peroxisome proliferator-activated receptor gamma signaling (AID 588537; active = well fitted inhibition curve with a large enough effect in the signal ratio, with a control signal flat, not every such curve was filed as active; the % refers to the signal ratio;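 note: reporter cells co-stimulated with 50 nM rosiglitazone agonist during compound treatment; % of control where 0% means no effect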). In short, it runs like this:
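Compounds are tested as concentration series for inhibition of rosiglitazone-driven (50 nM) reporter expression in GeneBLAzer PPAR-gamma-UAS-bla HEK293 cells. After 16 h at 37 C, CCF4 substrate is added for 2 h at room temperature and blue/green fluorescence is measured.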

Assay [19] deals with Thyroid hormone receptor beta (Homo sapiens) (UniProt P10828). Kind of assay: qHTS assay for small molecule antagonists of thyroid hormone receptor beta signaling (AID 588547; active = well fitted inhibition curve with a large enough effect in the signal ratio, with a control signal flat, not every such curve was filed as active; the % refers to the signal ratio;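 note: cells stimulated with 0.4 nM T3 agonist during compound exposure; series mostly up to about 77 µM; % is set by controls: 0 for no effect and ±100 for the full control effect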). As to conditions: TR-UAS-bla HEK293, beta-lactamase ratio, antagonist mode, 18 h. In short, it runs like this: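 TR-UAS-bla GripTite HEK293 cells in 2% charcoal/dextran FBS medium were preincubated 4 h at 37 C, given compound (0.59 nM to 92 uM) plus 0.4 nM T3 (final) for 18 h, then CCF4 for 2 h at RT; Hill fit gave IC50.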

Assay [20] addresses Vitamin D3 receptor (Homo sapiens) (UniProt P11473). Kind of assay: qHTS assay for small molecule antagonists of vitamin D receptor signaling (AID 588541; calls by dose curve;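 note: receptor activated by calcitriol during compound treatment; series mostly up to about 77 µM; % is set by controls: 0 for no effect and ±100 for the full control effect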). In short, it runs like this: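 VDR-UAS-bla HEK293T cells (2000/well, 2% charcoal-stripped FBS) were treated with titrated compounds plus 1-alpha,25-dihydroxyvitamin D3 (50 nM or 3 nM final) for 16 h at 37 C. CCF4 beta-lactamase fluorescence was read; Hill fits gave IC50.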

Structures are written as SMILES. Where “and” joins values, the source holds several entries; their conditions need not be identical. Equal values may be shown once. Records with an inconclusive call do not appear. Calls of active or inactive are those of the source. Unless noted, calls come from the whole dose curve; as a rule, active = well fitted curve in the direction sought with a large enough effect; inconclusive = small, poorly fitted or top-dose-only effect, or another doubt; inactive = no such curve, though single readings can be large; an effect the other way counts as inactive or inconclusive.

Chain of Luciferin 4-monooxygenase (Photinus pyralis) (P08659 whole entry, looked up): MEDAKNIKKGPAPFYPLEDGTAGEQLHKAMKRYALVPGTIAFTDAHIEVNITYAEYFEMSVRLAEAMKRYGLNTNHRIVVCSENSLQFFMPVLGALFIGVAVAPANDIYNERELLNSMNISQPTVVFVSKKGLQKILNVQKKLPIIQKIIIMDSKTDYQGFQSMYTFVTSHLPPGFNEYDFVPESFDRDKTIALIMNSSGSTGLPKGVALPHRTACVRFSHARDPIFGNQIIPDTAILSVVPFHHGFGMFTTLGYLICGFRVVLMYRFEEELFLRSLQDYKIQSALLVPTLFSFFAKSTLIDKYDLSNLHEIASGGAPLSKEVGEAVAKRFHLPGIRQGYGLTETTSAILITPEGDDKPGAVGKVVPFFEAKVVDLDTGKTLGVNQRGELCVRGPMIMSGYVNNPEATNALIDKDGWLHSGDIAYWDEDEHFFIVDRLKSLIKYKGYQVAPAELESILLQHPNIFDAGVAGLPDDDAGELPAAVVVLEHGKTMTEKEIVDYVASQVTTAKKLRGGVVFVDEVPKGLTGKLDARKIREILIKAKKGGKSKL
Chain of Glucocorticoid receptor (Homo sapiens) (P04150 whole entry, looked up): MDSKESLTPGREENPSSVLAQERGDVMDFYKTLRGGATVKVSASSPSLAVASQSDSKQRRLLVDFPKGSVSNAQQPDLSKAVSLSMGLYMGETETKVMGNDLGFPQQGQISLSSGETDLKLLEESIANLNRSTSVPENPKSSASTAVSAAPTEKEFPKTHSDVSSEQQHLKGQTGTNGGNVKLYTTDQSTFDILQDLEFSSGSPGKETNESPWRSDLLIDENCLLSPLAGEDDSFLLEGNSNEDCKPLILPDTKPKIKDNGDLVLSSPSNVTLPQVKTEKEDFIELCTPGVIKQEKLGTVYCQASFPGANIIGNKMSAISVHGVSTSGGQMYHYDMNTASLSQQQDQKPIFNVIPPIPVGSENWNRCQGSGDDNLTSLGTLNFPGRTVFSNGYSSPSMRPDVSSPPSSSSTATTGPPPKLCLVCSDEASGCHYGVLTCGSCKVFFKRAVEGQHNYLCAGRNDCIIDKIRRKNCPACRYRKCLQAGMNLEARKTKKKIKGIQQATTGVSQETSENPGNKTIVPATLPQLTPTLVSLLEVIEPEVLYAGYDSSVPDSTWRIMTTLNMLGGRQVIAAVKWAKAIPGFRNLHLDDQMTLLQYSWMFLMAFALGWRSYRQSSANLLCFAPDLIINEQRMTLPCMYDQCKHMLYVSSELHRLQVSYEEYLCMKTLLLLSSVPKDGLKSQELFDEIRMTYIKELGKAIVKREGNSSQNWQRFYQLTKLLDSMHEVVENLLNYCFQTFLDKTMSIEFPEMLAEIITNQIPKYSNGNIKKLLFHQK
Chain of Voltage-gated inwardly rectifying potassium channel KCNH2 (Homo sapiens) (Q12809 whole entry, looked up): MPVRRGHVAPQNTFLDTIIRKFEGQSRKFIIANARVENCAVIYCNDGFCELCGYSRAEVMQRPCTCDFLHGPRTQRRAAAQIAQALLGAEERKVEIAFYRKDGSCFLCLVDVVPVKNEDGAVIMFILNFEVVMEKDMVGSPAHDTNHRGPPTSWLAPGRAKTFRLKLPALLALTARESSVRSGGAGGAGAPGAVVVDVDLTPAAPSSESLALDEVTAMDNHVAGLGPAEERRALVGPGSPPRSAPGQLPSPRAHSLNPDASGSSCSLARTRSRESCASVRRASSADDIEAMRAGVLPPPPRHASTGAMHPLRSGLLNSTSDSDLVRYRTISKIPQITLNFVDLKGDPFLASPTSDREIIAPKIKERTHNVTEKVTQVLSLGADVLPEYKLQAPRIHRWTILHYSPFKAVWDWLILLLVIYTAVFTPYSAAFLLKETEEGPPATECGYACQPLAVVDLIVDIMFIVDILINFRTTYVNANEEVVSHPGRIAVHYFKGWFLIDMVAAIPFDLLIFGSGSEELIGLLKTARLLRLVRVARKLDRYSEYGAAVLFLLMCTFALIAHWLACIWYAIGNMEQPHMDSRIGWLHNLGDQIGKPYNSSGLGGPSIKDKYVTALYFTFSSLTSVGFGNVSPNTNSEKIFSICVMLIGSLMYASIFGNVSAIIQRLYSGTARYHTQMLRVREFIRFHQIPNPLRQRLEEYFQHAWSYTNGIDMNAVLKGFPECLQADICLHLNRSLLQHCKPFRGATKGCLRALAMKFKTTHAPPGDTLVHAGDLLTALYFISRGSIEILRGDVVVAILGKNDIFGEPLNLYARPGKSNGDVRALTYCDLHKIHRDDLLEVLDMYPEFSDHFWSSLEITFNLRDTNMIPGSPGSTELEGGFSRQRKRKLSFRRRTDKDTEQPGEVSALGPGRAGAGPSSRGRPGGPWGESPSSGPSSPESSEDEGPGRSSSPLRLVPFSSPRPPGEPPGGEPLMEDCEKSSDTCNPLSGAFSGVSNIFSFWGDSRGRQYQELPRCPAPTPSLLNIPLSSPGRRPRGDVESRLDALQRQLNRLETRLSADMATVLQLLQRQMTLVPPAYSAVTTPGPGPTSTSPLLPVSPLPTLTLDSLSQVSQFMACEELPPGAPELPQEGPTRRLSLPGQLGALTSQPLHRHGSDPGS
Chain of Vitamin D3 receptor (Homo sapiens) (P11473 whole entry, looked up): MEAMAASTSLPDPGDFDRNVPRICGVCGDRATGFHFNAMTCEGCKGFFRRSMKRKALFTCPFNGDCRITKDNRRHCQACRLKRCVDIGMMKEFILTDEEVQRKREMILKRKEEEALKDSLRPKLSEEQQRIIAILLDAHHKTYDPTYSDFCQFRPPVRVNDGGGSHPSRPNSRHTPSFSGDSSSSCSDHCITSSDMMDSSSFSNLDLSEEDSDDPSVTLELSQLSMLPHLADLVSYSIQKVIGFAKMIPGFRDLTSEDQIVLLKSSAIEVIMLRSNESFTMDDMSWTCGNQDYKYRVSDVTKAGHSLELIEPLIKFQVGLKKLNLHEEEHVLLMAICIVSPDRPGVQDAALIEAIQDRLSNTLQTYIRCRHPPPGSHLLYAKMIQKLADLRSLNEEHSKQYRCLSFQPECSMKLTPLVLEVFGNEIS
Chain of Thyroid hormone receptor beta (Homo sapiens) (P10828 whole entry, looked up): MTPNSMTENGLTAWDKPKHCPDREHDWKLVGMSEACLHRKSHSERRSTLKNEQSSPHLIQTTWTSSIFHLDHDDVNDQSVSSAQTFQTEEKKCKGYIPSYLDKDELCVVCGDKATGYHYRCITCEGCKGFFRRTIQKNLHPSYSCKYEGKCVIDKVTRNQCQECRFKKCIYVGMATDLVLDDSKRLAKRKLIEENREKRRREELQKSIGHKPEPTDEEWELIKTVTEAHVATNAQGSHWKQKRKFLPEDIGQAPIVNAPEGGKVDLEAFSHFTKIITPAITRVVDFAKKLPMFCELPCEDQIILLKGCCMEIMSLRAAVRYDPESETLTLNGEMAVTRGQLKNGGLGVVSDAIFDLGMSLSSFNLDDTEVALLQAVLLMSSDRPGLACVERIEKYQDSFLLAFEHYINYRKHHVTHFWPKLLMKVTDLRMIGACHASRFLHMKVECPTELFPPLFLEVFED
Chain of Peroxisome proliferator-activated receptor gamma (Homo sapiens) (P37231 whole entry, looked up): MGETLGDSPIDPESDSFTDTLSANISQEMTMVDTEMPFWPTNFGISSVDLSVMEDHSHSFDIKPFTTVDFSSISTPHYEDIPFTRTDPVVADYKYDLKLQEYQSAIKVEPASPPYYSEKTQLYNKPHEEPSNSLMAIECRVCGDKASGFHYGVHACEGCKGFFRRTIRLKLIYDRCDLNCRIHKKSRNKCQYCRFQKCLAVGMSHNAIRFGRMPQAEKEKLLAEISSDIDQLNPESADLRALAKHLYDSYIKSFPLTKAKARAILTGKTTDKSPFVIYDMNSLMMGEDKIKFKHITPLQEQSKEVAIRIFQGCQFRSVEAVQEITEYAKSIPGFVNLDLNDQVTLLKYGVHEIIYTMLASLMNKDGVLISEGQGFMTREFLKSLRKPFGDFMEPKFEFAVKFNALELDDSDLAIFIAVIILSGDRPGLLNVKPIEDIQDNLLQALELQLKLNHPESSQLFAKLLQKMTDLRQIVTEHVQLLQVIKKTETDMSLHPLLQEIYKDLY
Chain of Retinoic acid receptor RXR-alpha (Homo sapiens) (P19793 whole entry, looked up): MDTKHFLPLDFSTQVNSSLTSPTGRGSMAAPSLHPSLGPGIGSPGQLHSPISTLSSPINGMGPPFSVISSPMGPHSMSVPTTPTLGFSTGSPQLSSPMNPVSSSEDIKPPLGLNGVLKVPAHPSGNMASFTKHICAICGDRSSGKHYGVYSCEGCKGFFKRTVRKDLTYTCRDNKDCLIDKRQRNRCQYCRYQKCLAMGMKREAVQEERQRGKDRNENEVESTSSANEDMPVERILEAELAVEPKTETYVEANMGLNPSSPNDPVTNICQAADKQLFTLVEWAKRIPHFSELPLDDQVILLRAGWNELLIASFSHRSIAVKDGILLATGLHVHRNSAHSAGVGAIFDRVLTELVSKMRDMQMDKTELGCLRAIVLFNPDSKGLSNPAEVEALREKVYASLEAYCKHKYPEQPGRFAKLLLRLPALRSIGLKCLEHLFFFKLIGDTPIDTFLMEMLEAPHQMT
Chain of Glutaminase kidney isoform, mitochondrial (Homo sapiens) (O94925 whole entry, looked up, canonical isoform): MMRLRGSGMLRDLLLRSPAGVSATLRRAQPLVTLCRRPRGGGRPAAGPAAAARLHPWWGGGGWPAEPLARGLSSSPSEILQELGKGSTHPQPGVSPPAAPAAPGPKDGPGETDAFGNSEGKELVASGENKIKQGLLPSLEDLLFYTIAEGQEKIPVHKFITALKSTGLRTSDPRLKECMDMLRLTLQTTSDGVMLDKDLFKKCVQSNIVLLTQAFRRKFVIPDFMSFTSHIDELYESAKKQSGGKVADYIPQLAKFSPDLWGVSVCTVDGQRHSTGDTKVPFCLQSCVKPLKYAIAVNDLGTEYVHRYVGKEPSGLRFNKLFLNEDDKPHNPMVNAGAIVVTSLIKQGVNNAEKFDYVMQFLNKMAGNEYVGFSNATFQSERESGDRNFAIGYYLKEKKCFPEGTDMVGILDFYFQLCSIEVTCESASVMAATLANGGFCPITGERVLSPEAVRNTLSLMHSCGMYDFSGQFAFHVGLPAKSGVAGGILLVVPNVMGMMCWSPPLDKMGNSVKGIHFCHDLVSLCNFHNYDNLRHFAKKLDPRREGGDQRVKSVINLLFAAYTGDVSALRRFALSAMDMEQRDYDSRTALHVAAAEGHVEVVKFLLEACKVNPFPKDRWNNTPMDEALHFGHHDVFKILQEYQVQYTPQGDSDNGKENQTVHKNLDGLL

`CSc1ccc(C(=O)c2[nH]c(=O)[nH]c2C)cc1`: the Potency entry in assay [1], in assay [2], in assay [3], in assay [4] and in assay [5] was “inactive” throughout. Further, in assay [6], the outcome was inactive.

For the compound `OCCN1CCN(CCCN2c3ccccc3C=Cc3ccccc32)CC1`, the Potency in assay [1] was 12.6 µM (active); in assay [3] it was 28.7 µM (active); in assay [4] it was 36.1 µM (active). The Potency result in assay [2] and in [5] was “inactive” each time. Further, the compound was classed as inactive in assay [6].

On to `CN1CCN(C2=Nc3ccccc3Oc3ccc(Cl)cc32)CC1`, for which the Potency in assay [1] was 11.2 µM (active) and 10 µM (active). Further, the Potency entry in assay [2], in assay [3], in assay [4] and in assay [5] was “inactive” in each case. In addition, the compound was classed as inactive in assay [6].

In the case of `Nc1ncn([C@@H]2O[C@H](CO)[C@@H](O)[C@H]2O)c(=O)n1`, the activation in assay [7] is -7.09% (inactive) and -13.7% (inactive). In addition, in assay [8], the Potency is 7.94 µM (active) and 5.62 µM (active). Further, the outcome in assay [9] and in assay [11] was inactive. Besides, the max response in [10] is -23.8%; in [13], -15%; in assay [14], 19.1% (inactive). Moreover, the Potency result in assay [12], in assay [2], in [3], in [15] and in [5] was “inactive” in each case.

For `CCO/C([O-])=N/c1c[n+](N2CCOCC2)no1`, the Potency result in [1], in assay [2], in assay [3], in [4] and in assay [5] was “inactive” in each case. Moreover, the outcome in [6] was inactive.

Turning to `C[N+](C)(C)CCOC(N)=O`, the Potency entry in [1], in assay [2], in [3], in assay [4] and in assay [5] was “inactive” in each case.

As for `NC(=O)N1c2ccccc2C=Cc2ccccc21`, the max response is 34.8% in [16]; -3.76% and -20.7% in [10]; -1.27% and -13.7% in assay [13]; 2.96% (inactive) and -0.41% (inactive) in [14]. Moreover, the outcome in assay [17], in assay [18], in [11] and in assay [6] was inactive. Also, the Potency result in assay [12], in assay [1], in assay [2], in [3], in [4] and in assay [5] was “inactive” in each case. In addition, the activity change % (negative = inhibition) in [19] was 8.17% (inactive).

Take `CCCCNC(=O)NS(=O)(=O)c1ccc(C)cc1`: the activation in [7] was -10.2% (inactive). Besides, the Potency result in assay [8], in [12], in assay [1], in assay [2], in assay [3] and in [15] was “inactive” each time. Besides, the Potency result in assay [5] is “inactive”. Moreover, the max response in assay [16] is -29.2% and 9.07%; in [10], -17.3%; in assay [13], -0.0633%; in [14], -16.3% (inactive). The compound was called inactive in assay [17], in assay [18], in [20], in [9], in [11] and in assay [6]. In addition, the activity change % (negative = inhibition) in assay [19] is -17.2% (inactive) and -10.1% (inactive).

Consider `C[C@]12CCC(=O)C=C1CC[C@@H]1[C@@H]2C(=O)C[C@@]2(C)[C@H]1CC[C@]2(O)C(=O)CO`, for which the activation in assay [7] was -0.667% (inactive). Further, the Potency in assay [8] was 28.2 µM (active). Moreover, the max response in [16] was 10.6%; in assay [10] it was 17.3%; in [13], 12.6%; in [14], -20.1% (inactive). Further, the call in assay [17], in [18], in assay [20], in assay [9], in [11] and in assay [6] was inactive. Further, the Potency entry in assay [12], in [1] and in assay [5] was “inactive” throughout. Also, in [19], the activity change % (negative = inhibition) was 8.91% (inactive).
